# Test results taken from PubChem BioAssay (NCATS).
# Records with an inconclusive call do not appear. Active and inactive are the calls of the source. The call rests on the fitted dose curve; in most records, active means well fitted inhibition curve with a large enough effect; inconclusive means small, poorly fitted or top-dose-only effect; inactive means no such curve, though single readings can be large or run the other way.
# Biological target: Retinaldehyde dehydrogenase 3 (Homo sapiens) (UniProt P47895)
# Experiment: qHTS for Inhibitors of the Aldehyde Dehydrogenase Family (ALDH1A3) Confirmatory screens (AID 2061311); further: nearly all actives have a fitted effect of over 60% in size; on activity change, negative = inhibition: on the % scale 0 is the no-effect control and ±100 the full control effect
# Settings: ALDH inhibition qHTS; series mostly up to 46 µM; activity change, negative = inhibition: at the top concentration
# Potency means the concentration at half of the fitted maximal effect.
SMILES,Potency,"activity change, negative = inhibition",outcome
O=C(c1ccc(-c2cc(O)c3ncccc3c2)cc1)N1CCNCC1,11.3 µM (active),,
COc1ccc(C2=Nn3c(nnc3-c3ccc(OC)c(OC)c3)SC2)c(OC)c1,,-6.41% (inactive),
CCOC(=O)c1cccc(-n2cccc2/C=C2\NC(=O)N(CC(=O)O)C2=O)c1,,-12.2% (inactive),
CC(=O)c1ccc(N2CCN(C(=O)c3ccc4c(c3)CC(=O)N4)CC2)cc1,,,inactive
N=c1c2c(ncn1-c1ccccc1)Oc1ccc3ccccc3c1C2c1ccc2c(c1)CCO2 (stereo not drawn),15.8 µM (active),,
CN(Cc1ccco1)c1ncnc2ccc(-c3cccnc3)cc12,7.98 µM (active),,
Cc1cccc(C)c1-n1c(SCC(=O)NCCCCCC(=O)O)nnc1-c1cccc([S+](=O)([O-])N2CCCC2)c1,,-15.7% (inactive),
Cc1ccnc(NC(=S)N2CCN(c3ccc(N)cc3)CC2)c1,,,inactive
CN(Cc1cccs1)c1ncnc2ccc(-c3ccc4cnn(C)c4c3)cc12,,-15.7% (inactive),
O=C1Cc2cc(S(=O)(=O)N3CCN(c4ccc(C(F)(F)F)cc4)CC3)ccc2N1,,,inactive [at 85.7 µM]
O=C(Cc1ccc(Cl)c(Cl)c1)Nc1ccc(S(=O)(=O)Nc2cccc(C(=O)O)c2)cc1,,-1.09% (inactive),
COc1ccc(OC)c(-c2nnc3n2N=C(c2ccc(OC)c(OCC4CC4)c2)CS3)c1,,-8.49% (inactive),
Cn1nnnc1Sc1ncnc2scc(-c3cnc(N)nc3)c12,,-11.6% (inactive),
Cc1cccc(Nc2nc(C#N)nc(NC3CCCC3)n2)c1,17.8 µM (active),,
S=C(Nc1cc(Cl)ccn1)N1CCN(c2ccc3ccccc3n2)CC1,22.5 µM (active),,
CN(C)CCCNc1ncnc2ccc(-c3ccc4c(c3)OCO4)cc12,,,inactive
O=C(NC1CCCc2c1cnn2-c1ccc(F)cc1F)c1ccc(C(=O)c2ccccc2)cc1 (stereo not drawn),,-19.4% (inactive),
O=C1CCCC2=C1C(c1[nH]ncc1Cl)NC(=S)N2 (stereo not drawn),,,inactive
N#Cc1nc(Nc2cccc(Br)c2)nc(NC2CCCC2)n1,,-6.53% (inactive),
CCOc1ccc(C(=O)Nc2ccc(-c3nc4ccccc4[nH]3)cc2)cc1,,-13.9% (inactive),
CCOC(=O)c1ccoc1-c1ccc2ncnc(NCc3ncc[nH]3)c2c1,,-12.1% (inactive),
COc1ccc(C2Nc3ccccc3C(=O)N2Cc2ccccc2)cc1COc1ccc(NC(=O)c2ccccc2)cc1 (stereo not drawn),,-13.3% (inactive),
Cc1cccc(S(=O)(=O)NC2CCN(C#N)C2)c1 (stereo not drawn),,-4.49% (inactive),

# Biological target: Retinaldehyde dehydrogenase 3 (Homo sapiens) (UniProt P47895)
# Experiment: qHTS for Inhibitors of the Aldehyde Dehydrogenase Family (ALDH1A3) Primary screen (AID 2061315);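 on activity change, negative = inhibition: plate controls were DMSO vehicle for no effect and reference inhibitor for full effect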
# Settings: ALDH inhibition qHTS; series mostly up to 56 µM; activity change, negative = inhibition: at the top concentration
SMILES,"activity change, negative = inhibition",Potency
COc1ccc(C2Nc3ccccc3C(=O)N2Cc2ccccc2C(F)(F)F)cc1COc1ccc(NC(C)=O)cc1 (stereo not drawn),-10.5% (inactive),
COc1ccc(C2Nc3ccccc3C(=O)N2Cc2cccc(C(F)(F)F)c2)cc1COc1ccc(NC(C)=O)cc1 (stereo not drawn),-11.3% (inactive),
COc1ccc(C2=Nn3c(nnc3-c3ccccc3C)SC2)cc1,10.6% (inactive),
CNc1oc(-c2cccc(-c3ccccc3)c2)nc1C#N,5.24% (inactive),
O=C(O)c1cccc(-c2noc(-c3cccc(Cl)c3)n2)c1,,0.562 µM (active)
O=[N+]([O-])c1ccc(CNc2ccc([S+](=O)([O-])Nc3nccs3)cc2)c(O)c1,35.9% (inactive),
Nc1nnc(-c2cccc3ccccc23)o1,23% (inactive),
O=C1c2ccccc2C(=O)N1c1ncccc1O,-23% (inactive),
O=C(Nc1ccc2c(c1)CCC2)Nc1nnc(-c2ccncc2)s1,7.4% (inactive),
COc1cccc(C2c3c(ncn(-c4ccccc4C#N)c3=N)Oc3ccc4ccccc4c32)c1 (stereo not drawn),-1.71% (inactive),
Cc1ccc(Cl)cc1NS(=O)(=O)c1cc2c(cc1F)NC(=O)CC2,22.5% (inactive),
O=C(O)c1cccc(-n2cccc2)c1,0.9% (inactive),
CC(C)(C)CNc1nc(C#N)nc(Nc2ccccc2)n1,-4.01% (inactive),
COc1cccc(CNc2ccc([S+](=O)([O-])Nc3cc4ccccc4s3)cc2)c1O,-1.82% (inactive),
N#Cc1c(-c2ccc(F)cc2)no[n+]1[O-],-4.85% (inactive),
Cc1cccc(C[C@H](C(=O)O)N2C(=O)c3ccc(C(=O)O)cc3C2=O)c1,6.94% (inactive),
Cc1ccc(C)c(SC2=NS(=O)(=O)c3ccccc32)c1,-9.34% (inactive),
O=C(c1ccc(-c2cc(O)c3ncccc3c2)cc1)N1CCNCC1,-8.34% (inactive),
COc1ccc(C2=Nn3c(nnc3-c3ccc(OC)c(OC)c3)SC2)c(OC)c1,0.61% (inactive),
CCOC(=O)c1cccc(-n2cccc2/C=C2\NC(=O)N(CC(=O)O)C2=O)c1,-4.64% (inactive),

SMILES,"activity change, negative = inhibition",Potency
CC(=O)c1ccc(N2CCN(C(=O)c3ccc4c(c3)CC(=O)N4)CC2)cc1,-10.2% (inactive),
N=c1c2c(ncn1-c1ccccc1)Oc1ccc3ccccc3c1C2c1ccc2c(c1)CCO2 (stereo not drawn),24% (inactive),
CN(Cc1ccco1)c1ncnc2ccc(-c3cccnc3)cc12,-11.3% (inactive),
Cc1cccc(C)c1-n1c(SCC(=O)NCCCCCC(=O)O)nnc1-c1cccc([S+](=O)([O-])N2CCCC2)c1,6.06% (inactive),
Cc1ccnc(NC(=S)N2CCN(c3ccc(N)cc3)CC2)c1,-19.6% (inactive),
CN(Cc1cccs1)c1ncnc2ccc(-c3ccc4cnn(C)c4c3)cc12,1.62% (inactive),
O=C1Cc2cc(S(=O)(=O)N3CCN(c4ccc(C(F)(F)F)cc4)CC3)ccc2N1,2.66% [at 114 µM] (inactive),
O=C(Cc1ccc(Cl)c(Cl)c1)Nc1ccc(S(=O)(=O)Nc2cccc(C(=O)O)c2)cc1,6.16% (inactive),
COc1ccc(OC)c(-c2nnc3n2N=C(c2ccc(OC)c(OCC4CC4)c2)CS3)c1,9.1% (inactive),
Cn1nnnc1Sc1ncnc2scc(-c3cnc(N)nc3)c12,0.744% (inactive),
Cc1cccc(Nc2nc(C#N)nc(NC3CCCC3)n2)c1,-1.79% (inactive),
S=C(Nc1cc(Cl)ccn1)N1CCN(c2ccc3ccccc3n2)CC1,-19.3% (inactive),
CN(C)CCCNc1ncnc2ccc(-c3ccc4c(c3)OCO4)cc12,-13.2% (inactive),
O=C(NC1CCCc2c1cnn2-c1ccc(F)cc1F)c1ccc(C(=O)c2ccccc2)cc1 (stereo not drawn),6.1% (inactive),
O=C1CCCC2=C1C(c1[nH]ncc1Cl)NC(=S)N2 (stereo not drawn),1.77% (inactive),
N#Cc1nc(Nc2cccc(Br)c2)nc(NC2CCCC2)n1,3.47% (inactive),
CCOc1ccc(C(=O)Nc2ccc(-c3nc4ccccc4[nH]3)cc2)cc1,-1.4% (inactive),
CCOC(=O)c1ccoc1-c1ccc2ncnc(NCc3ncc[nH]3)c2c1,19.1% (inactive),
COc1ccc(C2Nc3ccccc3C(=O)N2Cc2ccccc2)cc1COc1ccc(NC(=O)c2ccccc2)cc1 (stereo not drawn),-0.748% (inactive),
Cc1cccc(S(=O)(=O)NC2CCN(C#N)C2)c1 (stereo not drawn),-1.36% (inactive),
